# Cruzain inh noDet = cruzain (T. cruzi) inhibition without detergent | Potency, µM, without a hit: max response, negative = inhibition, hits mostly inhibitors | AID 1476 | P25779 | 2.3% of 200,000 active | purified cruzain, Z-FR-AMC fluorescence, no detergent;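 note: plate controls were enzyme without inhibitor for no effect and buffer without enzyme for full effect; nearly all actives have a fitted effect of over 40% in size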
# Target sequence (P25779 123-467 limits assumed): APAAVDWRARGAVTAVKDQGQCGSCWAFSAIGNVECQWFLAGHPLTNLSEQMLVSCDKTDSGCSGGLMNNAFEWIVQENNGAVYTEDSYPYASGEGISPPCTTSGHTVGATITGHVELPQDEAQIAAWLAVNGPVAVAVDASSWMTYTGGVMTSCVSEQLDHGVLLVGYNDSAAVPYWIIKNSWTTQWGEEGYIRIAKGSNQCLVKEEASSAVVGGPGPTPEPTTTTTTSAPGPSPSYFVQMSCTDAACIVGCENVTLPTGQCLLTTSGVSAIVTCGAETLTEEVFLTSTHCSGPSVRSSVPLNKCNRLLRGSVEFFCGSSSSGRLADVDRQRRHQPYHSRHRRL
#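 Purified cruzain at 1.5 nM, pre-incubated 15 min with compound at room temperature in 100 mM sodium acetate pH 5.5, 5 mM DTT, 0.00005% Triton X-100. Reaction started with 2 uM Z-FR-AMC; AMC fluorescence increase over 60 s gives rate.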
# Cruzain inh Det = cruzain (T. cruzi) inhibition with detergent. AID 1478. P25779. 0.43% of 200,000 active. purified cruzain, Z-FR-AMC fluorescence, 0.01% Triton. Potency, µM, for the others: max response, negative = inhibition, hits mostly inhibitors;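 note: plate controls were neutral wells for no effect and buffer without enzyme for full effect; nearly all actives have a fitted effect of over 40% in size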
#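 Purified cruzain (1.5 nM final) was preincubated with compounds for 15 min at room temperature in 100 mM sodium acetate pH 5.5, 5 mM DTT, 0.01% Triton X-100. Reaction started with 2 uM Z-FR-AMC; AMC fluorescence change over 60 s gave activity.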
# Numbers without * were called inactive; u = inconclusive; ! = not confirmed by another sample. Most compounds without a hit are left out; they make up all but 2.4% or so of the library. Calls come from the whole dose curve; as a rule, active = well fitted curve in the direction sought with a large enough effect; inconclusive = small, poorly fitted or top-dose-only effect, or another doubt; inactive = no such curve, though single readings can be large; an effect the other way counts as inactive or inconclusive. Potency is the fitted concentration of half-maximal effect.
SMILES,Cruzain inh noDet,Cruzain inh Det
COc1cc2c(cc1O)CC1c3c(cc(O)c(OC)c3-2)CCN1C (stereo not drawn),31.6µM*!,-3.5%
COc1ccc(NC(=O)c2nn(C34CC5CC(CC(C5)C3)C4)cc2[N+](=O)[O-])cc1,-0.9%,-4.1%
C=Cc1ccc(CSc2nc(-c3ccc(Cl)cc3)nc3c2Cc2c(CO)cnc(C)c2O3)cc1,u,-1.8%
CCCOc1ccc(-c2nonc2NC(=O)c2ccco2)cc1OCCC,-10.0%,-3.8%
COc1ccc(N2CC(NC(=O)COc3ccccc3C)CC2=O)cc1OC (stereo not drawn),5.3%,-0.7%
Cc1cccc(C2=NN(c3ccccc3)[C@@H](C(=O)N3CCOC3=O)[C@@H]2c2ccc(F)cc2)c1,u,-7.0%
Cc1ccc(C)c(NC(=S)NC(NC(=O)Cc2cccc3ccccc23)C(Cl)(Cl)Cl)c1 (stereo not drawn),7.94µM*,-1.6%
CCC(CC)c1nnc(NC(=O)c2cccc(S(=O)(=O)N3CCc4ccccc43)c2)s1,u,-2.0%
O=C(/C=C\c1ccc2c(c1)OCO2)NC1CC(=O)N(c2ccc(Cl)cc2)C1 (stereo not drawn),-8.6%,-1.5%
CCc1cccc(C)c1NC(=O)C(CC)n1nc(C)c2c(C)n(-c3ccccc3)nc2c1=O (stereo not drawn),-10.0%,-3.2%
Cc1ccc(NC(=O)Cn2c(=O)n(CCCCC(=O)NCCc3ccccc3)c(=O)c3ccccc32)cc1,0.7%,-2.3%
CCOC(=O)c1c(C)[nH]c(C=O)c1Cc1cccc(Cl)c1,-6.2%,-7.9%
O=C(Nc1nc2c(F)cccc2s1)c1ccc(S(=O)(=O)N2CCCc3ccccc32)cc1,-1.3%,1.2%
O=C(Nc1ccc(-n2nncc2-c2ccccc2)cc1)c1cccc(F)c1,8.7%,10.6%
COc1cc(CNc2cccc(F)c2)cc(Br)c1O,25.1µM*,-5.4%
Cc1ccc(-c2nc3c4ccccc4n(CC(=O)NCc4ccc(F)cc4)c(=O)n3n2)cc1,27.1%,1.8%
N/C(=N\c1nc(CSc2ccc(Cl)cc2)cc(=O)[nH]1)Nc1cccc2ccccc12,10µM*,-3.8%
Cc1ccc(C(=O)NCCc2sc(C)nc2C)cc1,u,25.1µM*
CCc1ccc(NC(=O)CSc2nc3n[nH]c(C)c3c(=N)n2-c2ccccc2C)cc1,-24.7%,-1.5%
COC(=O)C1=NN(c2ccccc2)C2(S1)S/C(=C\c1ccccc1)C(=O)N2c1ccccc1 (stereo not drawn),10µM*,2.0%
COc1ccc(/C=N/NC(=O)c2nn(-c3ccccc3)c(=O)c3c(N)scc23)cc1,20µM*,-10.4%
COC(=O)C/C=C/[C@@H](C)[C@H](OC)c1c(Br)ccc2c1OCO2,-4.9%,-0.8%
Cc1ccc(OCCn2c(CCNC(=O)C(C)C)nc3ccccc32)cc1,-8.9%,-6.0%
CCOC(=O)C(Cc1ccc(O)cc1)NC(=O)CNC(=O)C(CC(C)C)NC(=O)OC(C)(C)C (stereo not drawn),10µM*,12.6µM*
COc1cccc2sc(N(Cc3cccnc3)C(=O)C3COc4ccccc4O3)nc12 (stereo not drawn),17.2%,3.7%
SMILES,Cruzain inh noDet,Cruzain inh Det
Cc1ccc(/C=C(\NC(=O)c2ccccc2)C(=O)NC(Cc2ccccc2)C(=O)O)cc1 (stereo not drawn),-0.9%,-3.2%
OCCN1CCN(C(c2ccccc2Cl)c2sc3nc(-c4ccco4)nn3c2O)CC1 (stereo not drawn),-12.6%,-1.9%
O=C(Nc1ccc(OC(F)(F)F)cc1)c1cc2ccccn2n1,25.1µM*,-2.1%
COc1ccc(OC)c(CNC(=O)c2ccc3c(c2)c(C)c(C)n3Cc2ccc(Cl)cc2)c1,7.94µM*,1.8%
CCCCn1c(SCC(=O)c2ccccc2)nc2sc3c(c2c1=O)CCCC3,-10.7%,0.2%
CCOC(=O)c1c(C)[nH]c(C2=NNC(=Nc3cccc(Cl)c3)SC2)c1C,15.8µM*,0.6%
O=C(CSc1nccn1Cc1ccc(F)cc1)NCc1ccco1,4.5%,-0.6%
Cc1ccc(C2=C(Cl)C(=O)C(c3ccc(C)cc3)=C(Cl)C2=O)cc1,0.5%,3.5%
COc1ccc(OC)c(N2Cc3ccccc3C2)c1,u,3.2%
COc1ccc(C2c3cccn3CCN2S(=O)(=O)c2ccc([N+](=O)[O-])cc2)cc1 (stereo not drawn),25.1µM*,-3.2%
Cc1ccc2nc(NC(=O)c3ccc(S(=O)(=O)N4CCCc5ccccc54)cc3)sc2c1,6.31µM*!,1.4%
CCn1c(SCc2nc3ccccc3s2)nnc1-c1ccccc1,-11.1%,7.3%
FC(F)(F)c1cc(-c2ccccc2)nc(NC2CCCC2)n1,-5.7%,-0.6%
O=S(=O)(Nc1nc2ccccc2nc1NCc1ccco1)c1ccc(Cl)cc1,20µM*,-13.0%
CC1CCc2c(sc(NC(=O)C3c4ccccc4Oc4ccccc43)c2C#N)C1 (stereo not drawn),-24.2%,-3.7%
O=C(c1cc(C(=O)NCc2ccc(Cl)cc2)c(=O)n(Cc2ccc(Cl)cc2)c1)c1cc(F)ccc1O,15.8µM*,-4.3%
c1ccc(-n2cnnc2SCc2nc3ccccc3s2)cc1,10µM*,-5.0%
O=C1OCCN1C(=O)[C@H]1[C@H](c2ccc([N+](=O)[O-])cc2)C(c2ccccc2)=NN1c1ccccc1,u,3.9%

# Screening results from PubChem BioAssay.
